In the library only some 10% were active in any assay of this set; here they are far more common.
GPT2 inh: Primary qHTS assay for inhibitors of Glutamate pyruvate transaminase 2 (GPT2); Recombinant GPT2, coupled pyruvate oxidase/HRP Amplex Red fluorescence; Potency, µM (highest dose often 57.7 µM), hits mostly inhibitors; 100,000 tested, 0.25% active; AID 1671188, 2021; also: nearly all actives have a fitted effect of over 60% in size
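GPT2 10ng/uL, a-KG 250uM, L-Ala 2mM, HEPES pH7.5 + 0.0001% Tween; 30 min RT. Then Amplex mix (PO/HRP/ThPP), 30 min RT dark, fluorescence. AOA 50uM used as positive control.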
NIH3T3 tox: Cytotoxic Profiling in NIH 3T3 Cell Line of Diverse Libraries Using Quantitative High-Throughput Screening. NIH 3T3 viability, CellTiter-Glo ATP luminescence, 48-72 h. Potency, µM (doses to about 96.7 µM), most hits filed as inhibitors. 94,000 tested, 4.3% active; also: nearly all actives have a fitted effect of over 55% in size
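Viability of NIH 3T3 cells after 48 or 72 hr compound treatment at 37 °C was assessed by CellTiter-Glo, with luminescence imaged following a 10 min room-temperature step.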
hNpr1 antagonist: Natriuretic polypeptide receptor (hNpr1) antagonism - Primary qHTS; HEK293 hNpr1 GloSensor cGMP, ANP-stimulated luminescence; 76,000 tested, 1.6% active; Potency, µM (highest dose often 46.3 µM), actives largely listed as inhibitors; AID 1347048, 2019; Atrial natriuretic peptide receptor 1 (Homo sapiens), P16066; calls by dose curve; also: nearly all actives have a fitted effect of over 60% in size
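HEK293 cells stably expressing human Npr1 and cGMP GloSensor pGS-40F, loaded 2 h with 2% GloSensor reagent, given compound 30 min at room temperature. Luminescence read before and 20 min after 0.1 nM hNppA.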
FLuc inh: Firefly luciferase inhibition profiling of diverse chemical library using quantitative high-throughput screening | Luciferin 4-monooxygenase (Photinus pyralis), P08659 | 76,000 tested, 2.5% active | Potency, µM (titrated, usually from 115 µM), most hits filed as inhibitors | purified P. pyralis luciferase, luminescence, biochemical | AID 1347043, 2019; also: nearly all actives have a fitted effect of over 65% in size
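Luminescence read by CCD imaging after purified firefly luciferase (10nM final) was added to substrate buffer holding 10uM D-luciferin and 10uM ATP, pH 7.5, pre-dosed with compound.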
HEK293 tox: Cytotoxic Profiling in HEK 293 Cell Line of Diverse Libraries Using Quantitative High-Throughput Screening | 94,000 tested, 6.6% active | AID 1345083, 2018 | HEK 293 viability, ATP luminescence (CellTiter-Glo), 48-72 h | Potency, µM (titrated, usually from 115 µM), usual class: inhibitors; also: nearly all actives have a fitted effect of over 60% in size
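HEK 293 cells at 250 cells/well were exposed to compounds by pintool transfer for 48 or 72 hr at 37 degree Celsius, 5% CO2. Viability was read as ATP-coupled luminescence with CellTiter-Glo after 10 min at room temperature.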
GPT2 inh cnf: Confirmatory qHTS assay for inhibitors of Glutamate pyruvate transaminase 2 (GPT2) | AID 1671187, 2021 | GPT2 enzyme, coupled Amplex Red pyruvate fluorescence | 95 tested, 90% active | shares compounds with GPT2 inh | Potency, µM, usual class: inhibitors
Each line names hits and unclear results; the compound was inactive in the other large screens (follow-up assays come after a bar, where shown); ! = repeats disagree. Unless noted, calls follow the shape of the dose curve; as a rule, active = well fitted curve in the direction sought with a large enough effect; inconclusive = small, poorly fitted or top-dose-only effect, or another doubt; inactive = no such curve, though single readings can be large; an effect the other way counts as inactive or inconclusive.

CN(C(=O)c1cccc2ccccc12)C1CCCN(C2Cc3ccccc3C2)C1 (stereo unspecified)	NIH3T3 tox inconclusive, HEK293 tox inconclusive
CCc1nc(C(N)=O)c(Nc2ccc(N3CCC(N4CCN(C)CC4)CC3)c(OC)c2)nc1NC1CCOCC1	GPT2 inh 8.6µM (no result: NIH3T3 tox, hNpr1 antagonist, FLuc inh, HEK293 tox) | GPT2 inh cnf 3.1
COc1cc(N2CCC(N3CCN(C)CC3)CC2)ccc1Nc1ncnc(Nc2ccccc2S(=O)(=O)C(C)C)n1	GPT2 inh 4.3µM! (no result: NIH3T3 tox, hNpr1 antagonist, FLuc inh, HEK293 tox) | GPT2 inh cnf 1.5
OCCN(CCO)c1nc(N2CCCCC2)c2nc(N(CCO)CCO)nc(N3CCCCC3)c2n1	GPT2 inh 6.31µM! (no result: NIH3T3 tox, hNpr1 antagonist, FLuc inh, HEK293 tox) | GPT2 inh cnf 1.72
CN(C)c1ccc(Nc2nc(N)n(C(=O)c3c(F)cccc3F)n2)cc1	GPT2 inh 3.16µM (no result: NIH3T3 tox, hNpr1 antagonist, FLuc inh, HEK293 tox) | GPT2 inh cnf 1.22
Cn1ccc2cc(NCc3nnc(C(=O)N4CCC[C@@H]4CN4CCCC4)n3-c3ccccc3)ccc21	GPT2 inh inconclusive, NIH3T3 tox inconclusive, FLuc inh inconclusive | GPT2 inh cnf inconclusive
Cn1nc(C(F)(F)F)c(Cl)c1C(=O)N[C@@H]1CCNC[C@H]1O	none
COc1ccc(-c2ccc3nc(-c4cccc(Cl)c4)oc3c2)c(OC)c1OC	GPT2 inh inconclusive, FLuc inh inconclusive, HEK293 tox inconclusive | GPT2 inh cnf 2.4
O=C(CCC1CCN(Cc2cn(-c3ccccc3)nn2)CC1)N1CCOCC1	none
CCCCCC(=O)Nc1nc2c(s1)C[C@@H]1[C@](C)(CO)[C@H](O)CC[C@@]1(C)[C@@H]2CC(=O)NC1CCCC1	NIH3T3 tox inconclusive
CC(=O)NCC(=O)N1Cc2ccccc2CC2(CCN(Cc3ccc(O)cc3)C2)C1 (stereo unspecified)	none (no result: hNpr1 antagonist, FLuc inh)
c1ccc(Nc2cc3c(cn2)NCCN(Cc2ccccn2)C3)cc1	HEK293 tox inconclusive | GPT2 inh cnf 3.5
CN1CCN(C)c2cc(Nc3ccc(N4CCOCC4)cc3)ncc2C1	none (no result: GPT2 inh, NIH3T3 tox, hNpr1 antagonist, FLuc inh, HEK293 tox) | GPT2 inh cnf 7
CCCc1ccccc1OCC(=O)c1ccc2c(c1)N(CC(=O)NCC1CC1)C(=O)CO2	GPT2 inh inconclusive
COc1ccc(NC2CCCN(C(=O)c3ccccc3C(F)(F)F)C2)cc1OC (stereo unspecified)	GPT2 inh inconclusive, HEK293 tox inconclusive | GPT2 inh cnf 3.9
Cn1nccc1C(=O)NCCC1CCN(C(=O)Nc2cc(F)ccc2F)CC1	none
COc1cccc(CNC(=O)C2c3ccccc3CC(=O)N2C(C)C)c1 (stereo unspecified)	none
COc1ccc(CNC(=O)C[C@@H]2C[C@H]3O[C@H](CN)[C@@H](O)[C@H]3O2)cc1	none
Oc1ccccc1CN1CCNc2cnc(Nc3ccccc3)cc2C1	GPT2 inh 6.3µM, NIH3T3 tox inconclusive, hNpr1 antagonist inconclusive, HEK293 tox inconclusive | GPT2 inh cnf 6.3
Cc1ccc(-c2cccc(CN3CCCC(NC(=O)Cc4ccccc4)C3)c2)cc1Cl (stereo unspecified)	none (no result: hNpr1 antagonist, FLuc inh)
COc1ccc(CN2CCNc3cnc(Nc4ccccc4)cc3C2)cc1O	GPT2 inh inconclusive, NIH3T3 tox inconclusive, HEK293 tox inconclusive | GPT2 inh cnf 5
Cc1ccccc1Nc1n[nH]c(C(O)c2ccc3c(c2)CCO3)n1 (stereo unspecified)	GPT2 inh inconclusive, NIH3T3 tox inconclusive, HEK293 tox inconclusive
c1ccc(CCN2CCNc3cc(Nc4ccc(N5CCOCC5)cc4)ncc3C2)cc1	GPT2 inh 14µM, NIH3T3 tox 35µM, HEK293 tox 50µM | GPT2 inh cnf 6.3
CCCn1ncc(N2CCC(C(=O)N(CCCOC)Cc3ccc4c(c3)CCCN4CC)CC2)cc1=O	GPT2 inh 10µM, NIH3T3 tox 35.5µM, HEK293 tox 22.4µM (no result: hNpr1 antagonist, FLuc inh) | GPT2 inh cnf 1.72
Cc1cnc(Nc2ccc(F)cc2Cl)nc1-c1c[nH]c(C(=O)NC(CO)c2cccc(Cl)c2)c1 (stereo unspecified)	GPT2 inh 7.1µM (no result: NIH3T3 tox, hNpr1 antagonist, FLuc inh, HEK293 tox) | GPT2 inh cnf 3.4

From PubChem BioAssay
